Assay [1] is described as follows: A CellTox Green Cytotoxicity Assay to monitor cytotoxicity in HEK293 cells - 40 hour (AID 1224871). Also: nearly all actives have a fitted effect of over 45% in size. Also: potency is read from the fitted curve at half-maximal effect. In short, it runs like this: (§1)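 Cells (HEK293, 600/well) and dye reagent are dispensed together. After 5 h at 37 C, 23 nL compound is pinned in. Plates stay at 37 C for 40 h with fluorescence read at 0h, 8h, 16h, 24h, 32h and 40h.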
Assay [2] is described as follows: qHTS RealTime-Glo MT Cell Viability Assay in HepG2 cells - 8 hour (AID 1224873). Also: nearly all actives have a fitted effect of over 55% in size. Also: potency is read from the fitted curve at half-maximal effect. Summed up: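 HepG2 cells (600/well) mixed with RealTime-Glo MT reagent, settled 5 h at 37 C/5% CO2 before compound addition. Nonlytic NanoLuc luminescence from viable-cell prosubstrate reduction read repeatedly during 40 h treatment at 37 C.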
Assay [3] in a line: qHTS RealTime-Glo MT Cell Viability Assay in HEK293 cells - 40 hour (AID 1224874). Also: nearly all actives have a fitted effect of over 50% in size. Also: potency is read from the fitted curve at half-maximal effect. The following applies: RealTime-Glo luminescence; max response: stronger effect = lower value. Summed up: (§2)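 Real-time viability in HEK293: signal arises when living cells convert a prosubstrate for NanoLuc in the medium, so luminescence tracks viable cell number. Compound (23 nL, DMSO) added 5 h post-seeding; kinetic reads at 0–40 h, 37 C.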

The nature of assay [4]: A CellTox Green Cytotoxicity Assay to monitor cytotoxicity in HEK293 cells - 24 hour (AID 1224875). Also: nearly all actives have a fitted effect of over 45% in size. Also: potency is read from the fitted curve at half-maximal effect. In short, it runs like this:
as §1

The nature of assay [5]: A CellTox Green Cytotoxicity Assay to monitor cytotoxicity in HepG2 cells - 16 hour (AID 1224876). Also: nearly all actives have a fitted effect of over 45% in size. Also: potency is read from the fitted curve at half-maximal effect. Summed up:
(§3)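 Cells and non-lytic dye reagent are dispensed together (600 HepG2 cells/well) and incubated 5 h before DMSO compound transfer. Kinetic fluorescence is then recorded in the same wells during 40 h at 37 C.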

Assay [6] can be described thus: qHTS RealTime-Glo MT Cell Viability Assay in HepG2 cells - 32 hour (AID 1224877). Also: nearly all actives have a fitted effect of over 55% in size. Also: potency is read from the fitted curve at half-maximal effect. Summed up:
(§4)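 Real-time, nonlytic viability: 600 HepG2 cells/well mixed with NanoLuc enzyme plus prosubstrate; 5 h settle, compound (DMSO) added by pintool; luminescence monitored over 40 h at 37 C.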

A short description of assay [7]: A CellTox Green Cytotoxicity Assay to monitor cytotoxicity in HepG2 cells - 24 hour (AID 1224878). Also: nearly all actives have a fitted effect of over 45% in size. Also: potency is read from the fitted curve at half-maximal effect. Summed up: as §3
Assay [8] in a line: A CellTox Green Cytotoxicity Assay to monitor cytotoxicity in HepG2 cells - 40 hour (AID 1224879). Also: nearly all actives have a fitted effect of over 40% in size. Also: potency is read from the fitted curve at half-maximal effect. Summed up:
as §3

Assay [9] in a line: A CellTox Green Cytotoxicity Assay to monitor cytotoxicity in HEK293 cells - 32 hour (AID 1224881). Also: nearly all actives have a fitted effect of over 40% in size. Also: potency is read from the fitted curve at half-maximal effect. Summed up: as §1
Assay [10] is described as follows: A CellTox Green Cytotoxicity Assay to monitor cytotoxicity in HepG2 cells - 0 hour (AID 1224882). Also: nearly all actives have a fitted effect of over 35% in size. Summed up:
as §3

Assay [11] in a line: A CellTox Green Cytotoxicity Assay to monitor cytotoxicity in HepG2 cells - 32 hour (AID 1224883). Also: nearly all actives have a fitted effect of over 50% in size. Also: potency is read from the fitted curve at half-maximal effect. Summed up:
as §3

Assay [12] is described as follows: qHTS RealTime-Glo MT Cell Viability Assay in HepG2 cells - 16 hour (AID 1224885). Also: nearly all actives have a fitted effect of over 50% in size. Also: potency is read from the fitted curve at half-maximal effect. In short, it runs like this:
as §4

Assay [13] can be described thus: qHTS RealTime-Glo MT Cell Viability Assay in HEK293 cells - 8 hour (AID 1224887). Also: nearly all actives have a fitted effect of over 50% in size. Also: potency is read from the fitted curve at half-maximal effect. In short, it runs like this: as §2
Assay [14] can be described thus: A CellTox Green Cytotoxicity Assay to monitor cytotoxicity in HEK293 cells - 16 hour (AID 1224888). Also: nearly all actives have a fitted effect of over 35% in size. Also: potency is read from the fitted curve at half-maximal effect. Summed up:
as §1

A short description of assay [15]: A CellTox Green Cytotoxicity Assay to monitor cytotoxicity in HepG2 cells - 8 hour (AID 1224890). Also: nearly all actives have a fitted effect of over 45% in size. Summed up:
as §3

A short description of assay [16]: qHTS RealTime-Glo MT Cell Viability Assay in HepG2 cells - 0 hour (AID 1224889). Also: nearly all actives have a fitted effect of over 50% in size. In short, it runs like this:
as §4

A short description of assay [17]: qHTS RealTime-Glo MT Cell Viability Assay in HEK293 cells - 0 hour (AID 1224880). In short, it runs like this: as §2
Assay [18] in a line: A CellTox Green Cytotoxicity Assay to monitor cytotoxicity in HEK293 cells - 8 hour (AID 1224884). Also: nearly all actives have a fitted effect of over 35% in size. Summed up:
as §1

Assay [19] in a line: qHTS RealTime-Glo MT Cell Viability Assay in HEK293 cells - 24 hour (AID 1224886). Also: nearly all actives have a fitted effect of over 50% in size. Also: potency is read from the fitted curve at half-maximal effect. Summed up: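 Cells + reagent dispensed (600 cells/well, HEK293) → 5 h at 37 C/5% CO2 → 23 nL compound in DMSO pinned → 40 h at 37 C → luminescence read at 0, 8, 16, 24, 32, 40 h.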

Values joined by “and” are separate entries in the source; they are usually repeats but may differ in a detail not shown here. Equal entries are not always repeated. Results filed as inconclusive are left out. Where a structure was tested more than once in an assay, its records may differ in their call. Active and inactive are the calls of the source. Calls follow the shape of the dose curve; as a rule, active = well fitted curve in the direction sought with a large enough effect in the repeat runs; inconclusive = weak or mixed curves; inactive = no such curve, though single readings can be large; an effect the other way counts as inactive or inconclusive.
% is scaled to controls: 0 for no effect and ±100 for the full control effect.

Take `CN(C)CCCN1c2ccccc2Sc2ccc(Cl)cc21`: the Potency is 43.6 µM (active) in [1]; 54.9 µM (active) in [2]; 21.9 µM (active) and 21.3 µM (active) in assay [3]; 49 µM (active) in assay [4]; 49 µM (active) and 21.3 µM (active) in [5]; 34.7 µM (active) and 23.9 µM (active) in [6]. The Potency was 38.9 µM (active) and 21.3 µM (active) in [7]; 24.5 µM (active) and 21.3 µM (active) in assay [8]; 43.6 µM (active) in assay [9]; 24.5 µM (active) and 23.9 µM (active) in assay [11]; 49 µM (active) and 23.9 µM (active) in assay [12]; 30.9 µM (active) in assay [13]. In assay [14], the Potency is 54.9 µM (active) and 26.8 µM (active). For the same compound, the Potency result in [10] and in assay [15] was “inactive” each time.

For the compound `Nc1ccc(O)c(N)c1`, the Potency entry in assay [1], in assay [2], in [4], in assay [5], in assay [6] and in assay [7] was “inactive” throughout. For the same compound, the Potency entry in [8], in assay [9], in assay [10], in [11], in [12] and in [14] was “inactive” each time. Moreover, the Potency result in assay [16] and in [15] was “inactive” each time. Further, the max response in assay [3] was -10.8% (inactive) and -11.4% (inactive).

As for `CCC/C=C/C=O`, the Potency result in [1], in assay [2], in assay [4], in [5], in [7] and in assay [17] was “inactive” throughout. In addition, the Potency entry in assay [9], in assay [10], in assay [11], in [12], in assay [13] and in [14] was “inactive” in each case. For the same compound, the Potency entry in assay [16] and in assay [15] was “inactive” each time. In addition, the max response in [3] was -4.27% (inactive) and 1.77% (inactive).

Take `COc1ccc(C(=O)c2ccccc2O)c(O)c1`: the Potency in assay [1] is 34.6 µM (active). Also, the Potency entry in [2], in [4], in assay [5], in assay [6], in assay [7] and in [8] was “inactive” throughout. Also, the Potency result in assay [17], in [10], in assay [11], in [18], in assay [12] and in [19] was “inactive” each time. Besides, the Potency result in [13], in [14], in assay [16] and in [15] was “inactive” throughout. In assay [3], the max response is -10.4% (inactive).

Regarding `FC(F)(F)C(Cl)Br` (configuration not stated), the Potency result in assay [1], in [2], in [4], in [5], in [6] and in assay [7] was “inactive” each time. The Potency entry in assay [8], in [9], in assay [10], in assay [11], in [18] and in [12] was “inactive” in each case. The Potency entry in assay [13], in assay [14], in assay [16] and in assay [15] was “inactive” in each case. In addition, the max response in assay [3] was -4.81% (inactive) and 5.64% (inactive).

Regarding `COC(=O)C(C)Oc1ccc(Oc2ncc(C(F)(F)F)cc2Cl)cc1` (configuration not stated), the Potency entry in [1], in [2], in assay [4], in assay [5], in assay [6] and in [7] was “inactive” throughout. Also, the Potency entry in [17], in assay [9], in [10], in assay [11], in [12] and in assay [14] was “inactive” throughout. For the same compound, the Potency entry in assay [16] and in [15] was “inactive” throughout. The max response in [3] is -25% (inactive).

For `CC1(C)NC(=O)N(c2ccc([N+](=O)[O-])c(C(F)(F)F)c2)C1=O`, the Potency entry in assay [1], in assay [2], in assay [4], in assay [5], in assay [6] and in assay [7] was “inactive” each time. Besides, the Potency entry in assay [9], in assay [10], in assay [11], in assay [12], in assay [14] and in [16] was “inactive” each time. For the same compound, the Potency result in assay [15] is “inactive”. Further, the Potency is 24.5 µM (active) in assay [3]; 24.5 µM (active) and inactive in assay [19].

Turning to `Nc1cc(Cl)c(N)c(Cl)c1`, the Potency entry in assay [1], in assay [2], in [4], in [5], in assay [6] and in [7] was “inactive” in each case. Further, the Potency result in assay [17], in [9], in assay [10], in assay [11], in assay [18] and in assay [12] was “inactive” throughout. Moreover, the Potency entry in [19], in assay [13], in assay [14], in assay [16] and in assay [15] was “inactive” throughout. For the same compound, in [3], the max response was 25.2% (inactive).

Turning to `Oc1c(Cl)ccc(Cl)c1Cl`, the Potency entry in assay [1], in assay [2], in assay [4], in [5], in assay [6] and in [7] was “inactive” in each case. The Potency result in [8], in assay [9], in assay [10], in assay [11], in [18] and in assay [12] was “inactive” throughout. Also, the Potency entry in assay [19], in assay [13], in assay [14], in assay [16] and in assay [15] was “inactive” in each case. Further, the max response in assay [3] is -14% (inactive) and -18.1% (inactive).

As for `CCCOCCO`, the Potency result in assay [1], in [2], in assay [4], in [5], in assay [7] and in assay [9] was “inactive” in each case. Also, the Potency entry in [10], in [11], in [18], in assay [12], in assay [19] and in [13] was “inactive” throughout. For the same compound, the Potency result in [14], in [16] and in assay [15] was “inactive” throughout. Besides, the max response in assay [3] is 2.92% (inactive) and 1.86% (inactive).
